The record followed here is ChEMBL document CHEMBL1961873, “Compounds: GSK PKIS; Assays: Nanosyn kinase panel” (2012).

Assay [1] deals with T1, Tyrosine-protein kinase ITK/TSK (Homo sapiens) (UniProt Q08881).
T1 sequence (whole entry): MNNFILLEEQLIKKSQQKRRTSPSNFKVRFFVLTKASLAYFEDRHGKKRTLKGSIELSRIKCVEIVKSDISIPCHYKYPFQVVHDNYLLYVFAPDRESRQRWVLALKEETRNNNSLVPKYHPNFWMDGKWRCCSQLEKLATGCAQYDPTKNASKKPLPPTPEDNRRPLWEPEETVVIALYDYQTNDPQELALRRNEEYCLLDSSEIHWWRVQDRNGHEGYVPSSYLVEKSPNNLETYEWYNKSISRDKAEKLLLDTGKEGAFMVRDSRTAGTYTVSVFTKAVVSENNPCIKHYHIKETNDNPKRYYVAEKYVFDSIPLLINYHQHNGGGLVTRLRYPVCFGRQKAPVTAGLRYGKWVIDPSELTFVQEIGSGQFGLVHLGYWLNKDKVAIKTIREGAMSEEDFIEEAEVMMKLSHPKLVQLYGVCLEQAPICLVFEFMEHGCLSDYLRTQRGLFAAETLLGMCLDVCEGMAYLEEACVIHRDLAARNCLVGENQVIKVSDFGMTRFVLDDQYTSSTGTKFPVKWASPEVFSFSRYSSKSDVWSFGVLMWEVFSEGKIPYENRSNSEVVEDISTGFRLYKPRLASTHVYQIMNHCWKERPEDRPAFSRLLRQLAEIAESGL
As to conditions: at 1 µM.

Assay [2] deals with Tyrosine-protein kinase JAK1 (Homo sapiens) (UniProt P23458). The note with it: at 0.1 µM.
Assay [3] shares this target. As to conditions: at 1 µM.
The target in assay [4] is Tyrosine-protein kinase JAK2 (Homo sapiens) (UniProt O60674). As to conditions: at 0.1 µM.
The target is the same in assay [5]. The note with it: at 1 µM.
The target in assay [6] is T2, Tyrosine-protein kinase JAK3 (Homo sapiens) (UniProt P52333).
T2 sequence (whole entry): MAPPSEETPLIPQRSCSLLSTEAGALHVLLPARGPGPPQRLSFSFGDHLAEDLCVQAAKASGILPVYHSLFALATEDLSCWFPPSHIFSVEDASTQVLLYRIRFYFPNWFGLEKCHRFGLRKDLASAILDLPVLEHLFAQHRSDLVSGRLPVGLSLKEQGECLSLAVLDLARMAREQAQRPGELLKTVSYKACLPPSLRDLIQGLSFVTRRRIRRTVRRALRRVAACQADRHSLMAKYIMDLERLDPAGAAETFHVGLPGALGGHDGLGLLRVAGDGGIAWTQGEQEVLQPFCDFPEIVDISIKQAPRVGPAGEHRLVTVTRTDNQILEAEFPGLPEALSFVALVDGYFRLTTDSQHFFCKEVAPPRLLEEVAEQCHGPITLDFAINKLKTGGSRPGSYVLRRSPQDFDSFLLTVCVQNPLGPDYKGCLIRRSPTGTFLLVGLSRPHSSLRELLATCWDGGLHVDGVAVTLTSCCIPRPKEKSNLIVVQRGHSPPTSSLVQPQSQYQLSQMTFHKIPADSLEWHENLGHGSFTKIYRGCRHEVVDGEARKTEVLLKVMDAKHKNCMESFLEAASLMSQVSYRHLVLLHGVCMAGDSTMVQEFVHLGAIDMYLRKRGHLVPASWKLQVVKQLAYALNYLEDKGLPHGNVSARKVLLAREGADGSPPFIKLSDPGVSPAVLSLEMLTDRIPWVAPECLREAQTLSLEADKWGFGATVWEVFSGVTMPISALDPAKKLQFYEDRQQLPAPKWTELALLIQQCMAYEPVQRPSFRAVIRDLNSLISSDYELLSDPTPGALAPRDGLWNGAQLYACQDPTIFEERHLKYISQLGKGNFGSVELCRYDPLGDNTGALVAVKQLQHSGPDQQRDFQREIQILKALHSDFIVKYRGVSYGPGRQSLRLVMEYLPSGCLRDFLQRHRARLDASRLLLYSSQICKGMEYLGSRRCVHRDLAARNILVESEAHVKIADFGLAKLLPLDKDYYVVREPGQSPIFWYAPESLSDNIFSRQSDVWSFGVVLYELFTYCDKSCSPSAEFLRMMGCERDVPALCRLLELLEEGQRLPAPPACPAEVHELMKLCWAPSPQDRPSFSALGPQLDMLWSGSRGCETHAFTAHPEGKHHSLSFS
The note with it: at 0.1 µM.

Assay [7] deals with T2, Tyrosine-protein kinase JAK3 (Homo sapiens). The note with it: at 1 µM.
In assay [8] the target is Vascular endothelial growth factor receptor 2 (Homo sapiens) (UniProt P35968). The note with it: at 0.1 µM.
The target is the same in assay [9]. The note with it: at 1 µM.
In assay [10] the target is Mast/stem cell growth factor receptor Kit (Homo sapiens) (UniProt P10721). As to conditions: at 0.1 µM.
The target is the same in assay [11]. The note with it: at 1 µM.
The test system of assay [12] is Mast/stem cell growth factor receptor Kit (Homo sapiens), P10721 [D816V]. As to conditions: at 0.1 µM.
The test system is the same in assay [13]. The note with it: at 1 µM.
Assay [14] has as its system Mast/stem cell growth factor receptor Kit (Homo sapiens), P10721 [T670I]. As to conditions: at 0.1 µM.
Assay [15] has the same test system. The note with it: at 1 µM.
In assay [16] the test system is Mast/stem cell growth factor receptor Kit (Homo sapiens), P10721 [V560G]. The note with it: at 0.1 µM.
Assay [17] has the same test system. The note with it: at 1 µM.
Assay [18] has as its target Tyrosine-protein kinase Lck (Homo sapiens) (UniProt P06239). The note with it: at 0.1 µM.
The target is the same in assay [19]. The note with it: at 1 µM.
Assay [20] has as its target Leukocyte tyrosine kinase receptor (Homo sapiens) (UniProt P29376). The note with it: at 0.1 µM.

Chain of Vascular endothelial growth factor receptor 2 (Homo sapiens) (P35968 whole entry): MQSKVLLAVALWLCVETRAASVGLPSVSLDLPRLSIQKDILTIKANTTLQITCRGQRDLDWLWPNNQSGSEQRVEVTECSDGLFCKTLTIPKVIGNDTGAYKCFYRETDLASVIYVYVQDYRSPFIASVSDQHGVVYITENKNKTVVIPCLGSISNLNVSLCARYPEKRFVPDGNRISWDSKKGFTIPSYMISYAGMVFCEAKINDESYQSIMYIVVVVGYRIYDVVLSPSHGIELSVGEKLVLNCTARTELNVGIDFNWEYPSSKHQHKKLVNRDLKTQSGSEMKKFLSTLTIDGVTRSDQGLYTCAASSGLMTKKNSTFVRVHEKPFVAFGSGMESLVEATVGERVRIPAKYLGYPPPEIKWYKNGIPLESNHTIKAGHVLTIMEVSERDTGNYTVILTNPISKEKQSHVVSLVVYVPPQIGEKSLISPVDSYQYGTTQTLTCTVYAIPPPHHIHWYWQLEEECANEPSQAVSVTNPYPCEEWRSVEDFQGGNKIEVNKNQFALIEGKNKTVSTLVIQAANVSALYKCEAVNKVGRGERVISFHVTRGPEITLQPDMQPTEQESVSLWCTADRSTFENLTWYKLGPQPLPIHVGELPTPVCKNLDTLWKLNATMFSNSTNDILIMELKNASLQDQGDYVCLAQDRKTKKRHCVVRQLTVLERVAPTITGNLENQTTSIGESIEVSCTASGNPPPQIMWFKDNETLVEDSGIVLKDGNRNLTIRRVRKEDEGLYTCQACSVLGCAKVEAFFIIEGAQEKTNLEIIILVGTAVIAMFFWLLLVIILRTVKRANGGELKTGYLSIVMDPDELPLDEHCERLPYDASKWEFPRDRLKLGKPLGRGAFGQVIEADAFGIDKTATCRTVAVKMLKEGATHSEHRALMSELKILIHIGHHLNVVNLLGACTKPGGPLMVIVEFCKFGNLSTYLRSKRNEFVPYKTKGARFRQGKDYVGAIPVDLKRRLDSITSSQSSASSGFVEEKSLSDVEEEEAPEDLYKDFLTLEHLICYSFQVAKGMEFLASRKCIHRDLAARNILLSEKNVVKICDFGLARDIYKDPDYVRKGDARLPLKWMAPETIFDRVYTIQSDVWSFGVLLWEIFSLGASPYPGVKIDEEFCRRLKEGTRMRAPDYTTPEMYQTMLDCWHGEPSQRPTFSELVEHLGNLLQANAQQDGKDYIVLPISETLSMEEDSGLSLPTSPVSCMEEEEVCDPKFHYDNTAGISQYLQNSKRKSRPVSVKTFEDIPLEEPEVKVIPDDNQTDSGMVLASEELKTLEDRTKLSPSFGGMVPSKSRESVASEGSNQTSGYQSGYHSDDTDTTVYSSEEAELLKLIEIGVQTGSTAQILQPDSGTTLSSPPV
Chain of Mast/stem cell growth factor receptor Kit (Homo sapiens), P10721 [V560G] (P10721 whole entry V560G): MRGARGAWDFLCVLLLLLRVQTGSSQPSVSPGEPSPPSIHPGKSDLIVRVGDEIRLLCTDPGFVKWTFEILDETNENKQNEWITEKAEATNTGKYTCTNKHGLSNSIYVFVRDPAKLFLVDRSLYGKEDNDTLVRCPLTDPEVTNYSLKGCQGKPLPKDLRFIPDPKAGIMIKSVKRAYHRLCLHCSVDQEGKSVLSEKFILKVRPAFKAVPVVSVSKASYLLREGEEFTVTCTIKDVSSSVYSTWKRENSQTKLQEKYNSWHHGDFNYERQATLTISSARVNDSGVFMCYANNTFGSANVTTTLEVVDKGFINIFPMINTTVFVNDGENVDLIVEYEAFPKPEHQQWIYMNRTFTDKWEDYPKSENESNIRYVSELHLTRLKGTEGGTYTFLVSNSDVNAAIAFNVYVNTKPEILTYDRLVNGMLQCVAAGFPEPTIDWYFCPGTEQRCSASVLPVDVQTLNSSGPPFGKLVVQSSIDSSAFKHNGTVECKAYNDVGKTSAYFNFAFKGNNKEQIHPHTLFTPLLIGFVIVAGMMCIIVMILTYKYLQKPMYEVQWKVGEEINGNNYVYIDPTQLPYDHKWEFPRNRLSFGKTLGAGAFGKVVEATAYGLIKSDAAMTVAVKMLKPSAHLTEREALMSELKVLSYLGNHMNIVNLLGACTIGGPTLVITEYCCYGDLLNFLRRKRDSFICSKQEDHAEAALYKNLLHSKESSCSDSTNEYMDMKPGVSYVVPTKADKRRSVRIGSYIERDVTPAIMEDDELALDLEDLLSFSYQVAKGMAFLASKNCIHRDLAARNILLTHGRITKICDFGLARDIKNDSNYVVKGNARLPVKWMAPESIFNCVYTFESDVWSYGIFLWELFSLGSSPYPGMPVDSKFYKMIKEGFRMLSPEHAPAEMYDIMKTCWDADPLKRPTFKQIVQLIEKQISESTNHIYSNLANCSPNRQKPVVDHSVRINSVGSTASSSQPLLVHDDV
Chain of Tyrosine-protein kinase JAK1 (Homo sapiens) (P23458 whole entry): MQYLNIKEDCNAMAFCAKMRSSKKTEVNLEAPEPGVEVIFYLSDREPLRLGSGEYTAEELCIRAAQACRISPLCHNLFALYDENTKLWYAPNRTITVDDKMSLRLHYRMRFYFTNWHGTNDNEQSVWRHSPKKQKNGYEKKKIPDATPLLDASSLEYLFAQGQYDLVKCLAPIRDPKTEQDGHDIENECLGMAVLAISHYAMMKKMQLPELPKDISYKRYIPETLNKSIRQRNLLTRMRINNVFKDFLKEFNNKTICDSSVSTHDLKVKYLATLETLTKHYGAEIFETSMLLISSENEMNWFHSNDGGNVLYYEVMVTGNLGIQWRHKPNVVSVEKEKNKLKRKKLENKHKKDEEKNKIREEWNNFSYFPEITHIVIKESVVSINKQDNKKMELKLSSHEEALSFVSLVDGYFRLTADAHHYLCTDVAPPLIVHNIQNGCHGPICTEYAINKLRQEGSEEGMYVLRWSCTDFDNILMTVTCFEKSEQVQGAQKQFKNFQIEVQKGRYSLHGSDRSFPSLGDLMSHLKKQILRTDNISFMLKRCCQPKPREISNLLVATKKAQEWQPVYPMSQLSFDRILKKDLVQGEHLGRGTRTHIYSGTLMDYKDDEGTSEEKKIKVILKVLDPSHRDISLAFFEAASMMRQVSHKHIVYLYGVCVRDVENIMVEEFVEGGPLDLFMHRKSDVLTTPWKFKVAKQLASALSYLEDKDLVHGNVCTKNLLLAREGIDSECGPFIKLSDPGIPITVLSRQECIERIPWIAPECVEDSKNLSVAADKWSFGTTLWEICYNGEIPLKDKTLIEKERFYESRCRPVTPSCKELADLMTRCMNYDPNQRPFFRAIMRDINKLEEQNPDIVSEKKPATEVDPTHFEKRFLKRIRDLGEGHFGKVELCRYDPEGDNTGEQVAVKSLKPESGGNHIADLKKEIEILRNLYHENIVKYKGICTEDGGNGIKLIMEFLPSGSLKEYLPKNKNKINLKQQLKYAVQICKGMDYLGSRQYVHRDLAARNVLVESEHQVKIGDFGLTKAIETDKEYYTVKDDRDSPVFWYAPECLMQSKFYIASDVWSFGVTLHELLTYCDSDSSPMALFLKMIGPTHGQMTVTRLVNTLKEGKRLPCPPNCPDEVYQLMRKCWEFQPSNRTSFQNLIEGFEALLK
Chain of Leukocyte tyrosine kinase receptor (Homo sapiens) (P29376 whole entry): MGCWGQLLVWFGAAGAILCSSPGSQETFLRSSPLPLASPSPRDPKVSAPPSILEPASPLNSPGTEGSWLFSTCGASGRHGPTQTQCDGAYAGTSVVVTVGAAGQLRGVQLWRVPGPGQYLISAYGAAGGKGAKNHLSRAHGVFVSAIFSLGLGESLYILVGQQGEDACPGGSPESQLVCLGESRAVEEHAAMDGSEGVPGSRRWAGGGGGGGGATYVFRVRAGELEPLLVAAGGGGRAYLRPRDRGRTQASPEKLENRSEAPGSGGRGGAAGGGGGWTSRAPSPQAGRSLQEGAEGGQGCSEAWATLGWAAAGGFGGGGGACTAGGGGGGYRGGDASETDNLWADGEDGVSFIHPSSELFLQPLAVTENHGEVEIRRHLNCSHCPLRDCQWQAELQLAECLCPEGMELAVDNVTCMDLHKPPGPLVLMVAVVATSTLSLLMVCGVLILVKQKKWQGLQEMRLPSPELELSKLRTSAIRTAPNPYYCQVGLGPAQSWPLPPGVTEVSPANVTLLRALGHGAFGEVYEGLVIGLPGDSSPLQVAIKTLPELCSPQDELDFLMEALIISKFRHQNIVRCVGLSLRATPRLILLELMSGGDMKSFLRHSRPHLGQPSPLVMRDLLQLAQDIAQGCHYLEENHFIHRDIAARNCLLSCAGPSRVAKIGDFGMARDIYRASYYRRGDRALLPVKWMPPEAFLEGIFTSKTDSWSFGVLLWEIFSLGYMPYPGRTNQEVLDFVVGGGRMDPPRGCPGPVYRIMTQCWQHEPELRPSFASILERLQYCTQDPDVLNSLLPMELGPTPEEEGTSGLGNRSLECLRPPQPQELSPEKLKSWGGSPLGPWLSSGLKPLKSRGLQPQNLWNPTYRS
Chain of Mast/stem cell growth factor receptor Kit (Homo sapiens), P10721 [T670I] (P10721 whole entry T670I): as the sequence (P10721 whole entry V560G) above, with G560V, T670I counted along it
Chain of Mast/stem cell growth factor receptor Kit (Homo sapiens) (P10721 whole entry): as the sequence (P10721 whole entry V560G) above, with G560V counted along it
Chain of Mast/stem cell growth factor receptor Kit (Homo sapiens), P10721 [D816V] (P10721 whole entry D816V): as the sequence (P10721 whole entry V560G) above, with G560V, D816V counted along it
Chain of Tyrosine-protein kinase Lck (Homo sapiens) (P06239 2-509 limits assumed): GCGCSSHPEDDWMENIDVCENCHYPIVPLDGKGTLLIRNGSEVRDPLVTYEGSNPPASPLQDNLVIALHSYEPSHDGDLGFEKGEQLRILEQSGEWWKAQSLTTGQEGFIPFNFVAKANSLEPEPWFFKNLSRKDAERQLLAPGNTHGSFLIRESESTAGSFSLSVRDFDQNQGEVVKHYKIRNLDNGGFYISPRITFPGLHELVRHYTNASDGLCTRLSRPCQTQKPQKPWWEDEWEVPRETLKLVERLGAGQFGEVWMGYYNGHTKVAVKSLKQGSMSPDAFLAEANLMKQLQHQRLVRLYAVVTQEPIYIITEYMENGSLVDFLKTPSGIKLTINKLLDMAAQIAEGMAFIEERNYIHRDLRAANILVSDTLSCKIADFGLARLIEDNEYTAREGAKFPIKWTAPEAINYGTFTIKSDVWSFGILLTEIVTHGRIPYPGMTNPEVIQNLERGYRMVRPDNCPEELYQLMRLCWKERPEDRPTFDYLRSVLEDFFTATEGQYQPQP

By inhibition is commonly meant the drop in the measured response relative to a control, in per cent. In the case of `O=S(=O)(CCOCc1ccc(-c2ccc3ncnc(Nc4ccc(OCc5cccc(F)c5)c(Cl)c4)c3c2)o1)c1ccccc1`, the inhibition in assay [1] is 1%; in assay [2], 1.54%; in [3], 2.21%; in assay [4], 0.38%; in assay [5], 0.42%; in assay [6], 0.16%. Moreover, the inhibition is 2.6% in [7]; 1.71% in assay [8]; 8% in assay [9]; 1.81% in assay [10]; 0.51% in assay [11]; 0.43% in assay [12]. The inhibition in assay [13] was -1.83%; in assay [14] it was 5.11%; in [15] it was 0.78%; in [16], -1.47%; in assay [17], -2.4%; in [18], 1.96%. In addition, the results for the inhibition in assay [19] and in assay [20] were 3.4% and 2.35%, respectively.

`COc1cccc(-n2ncc3c(N/N=C/c4ccc(S(C)(=O)=O)cc4)ncnc32)c1`: the inhibition in assay [1] was 0.29%; in assay [2] it was 1.39%; in assay [3], 6.92%; in assay [4] it was 1.22%; in assay [5], 11.5%; in assay [6] it was -4.07%. Besides, the inhibition in assay [7] came out at 5.53%; in assay [8] it was 31.4%; in [9], 66.4%; in [10], 16%; in assay [11], 61.6%; in [12] it was 1.61%. Further, the inhibition in assay [13] is 9.23%; in [14], 7.49%; in assay [15] it was 44.8%; in [16], 1.83%; in assay [17] it was 7.89%; in [18] it was 37.7%. In addition, the results for the inhibition in assay [19] and in assay [20] were 73.9% and 1.43%, respectively.

Take `c1ccc(Nc2ncc(-c3ccccc3)o2)cc1`: the inhibition in [1] is 1.67%; in [2] it was 8.4%; in [3], 8.08%; in assay [4], 1.08%; in assay [5], 1.6%; in [6], -1.29%. Moreover, the inhibition is -1.89% in assay [7]; 4.68% in assay [8]; 19.8% in [9]; 30.9% in assay [10]; 88.1% in assay [11]; 1.88% in assay [12]. For the same compound, the inhibition came out at 3.71% in assay [13]; 4.48% in assay [14]; 40% in assay [15]; 1.47% in assay [16]; 50.4% in assay [17]; 3.52% in [18]. The inhibition in assay [19] worked out at 10.9%; in [20], 6.86%.

For `O=C1Nc2ccc(-c3cccnc3)cc2C1=Cc1cc(Br)c(O)c(Br)c1`, the inhibition was 2.67% in [1]; 2.38% in [2]; 1.97% in [3]; 1.07% in assay [4]; 3.68% in assay [5]; -1.1% in [6]. For the same compound, the inhibition in assay [7] worked out at 15.8%; in assay [8], 4.5%; in assay [9] it was 10.1%; in assay [10], 3.48%; in assay [11], 3.66%; in assay [12] it was 3.44%. Moreover, the inhibition in assay [13] came out at 2.96%; in [14] it was 3.51%; in [15] it was 0.52%; in assay [16], 0.16%; in assay [17] it was 2.16%; in assay [18] it was 3.31%. Further, the inhibition in assay [19] came out at 13.2%; in assay [20], 4.94%.

With `CCCN1CCCC(c2ccc(Nc3nc(Nc4cc(F)ccc4C(N)=O)c4cc[nH]c4n3)c(OC)c2)C1` (centres undefined), the inhibition was 6% in [1]; -0.47% in assay [2]; -0.81% in assay [3]; 1.82% in assay [4]; 2.51% in assay [5]; -1.48% in assay [6]. The inhibition in [7] was -3.27%; in assay [8], 7.45%; in [9], 16.6%; in assay [10] it was 8.98%; in assay [11], 13.1%; in assay [12], 4.45%. In addition, the inhibition in [13] was 4.83%; in assay [14] it was 2.47%; in assay [15] it was 3.44%; in [16], -0.05%; in [17], -0.43%; in [18], 1.09%. In addition, the inhibition in [19] came out at 6.22%; in assay [20], 95%.

Consider `COc1cc2ncn(-c3cc(OCc4ccccc4S(C)(=O)=O)c(C#N)s3)c2cc1OC`, for which the inhibition in [1] was found to be 11.5%; in [2], 3.78%; in assay [3] it was 5.39%; in assay [4] it was 2.72%; in assay [5], 29.4%; in assay [6], 5.19%. The inhibition is 55% in assay [7]; 25.6% in assay [8]; 67.3% in [9]; 5.42% in assay [10]; 7.97% in assay [11]; 2.49% in assay [12]. For the same compound, the inhibition turned out to be 5.22% in assay [13]; 3.82% in [14]; 2.96% in [15]; 0.98% in [17]; 23.3% in assay [18]; 69.2% in assay [19]. The inhibition in assay [20] came to 4%.
